# “And” between values parts separate entries of the source, which are not always exact repeats. Equal entries are not always repeated. Inconclusive results are not listed. Where a call stands in place of a potency, no number is given. Some compounds were tested as several samples or in several runs, with calls that do not always agree. The source made the active and inactive calls. Unless noted, calls come from the whole dose curve.
# Legend:
# [1] = qHTS assay to identify small molecule agonists of the sonic hedgehog signaling (Shh) pathway (AID 1259368);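 note: NIH/3T3-derived 3T3Gli1-Luc cells carrying a stable Gli1-driven firefly luciferase reporter; series mostly up to about 92 µM; nearly all actives have a fitted effect of over 15% in size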
# Procedure, shortened: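 Steps: seed 3T3 Gli1-Luc cells, incubate 4 hr at 37 C, pin-transfer compounds in DMSO alongside a positive control, incubate 24 hr, add luciferase detection reagent, wait 30 min at room temperature, read luminescence.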
# [2] = qHTS assay to identify small molecule antagonists of the sonic hedgehog signaling (Shh) pathway (AID 1259369); note: nearly all actives have a fitted effect of over 45% in size; note: potency is the fitted concentration of half-maximal effect
# Procedure, shortened: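 Inhibition of Shh signalling is measured as reduced Gli1-response-element firefly luciferase output in an NIH/3T3-derived stable reporter clone stimulated with conditioned medium for 24hr.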
# [3] = qHTS assay to identify small molecule agonists of the androgen receptor (AR) signaling pathway in the presence of an antagonist - cell viability counter screen (AID 1259379; active = well fitted curve in the direction sought with a large enough effect in the repeat runs; an effect the other way counts as inactive or inconclusive; note: nearly all actives have a fitted effect of over 25% in size; note: potency is the fitted concentration of half-maximal effect)
# Procedure, shortened: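 Fluorescence from CellTiter-Fluor, added after 15 hr and read 1 hr later, gave cell viability. Cells were MDA-kb2 exposed to compounds (15 concentrations) in the presence of 3.0uM nilutamide at 37C, 0% CO2.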
# [4] = qHTS assay to identify small molecule agonists of the estrogen receptor beta (ER-beta) signaling pathway - cell viability counter screen (AID 1259380; active = well fitted curve in the direction sought with a large enough effect in the repeat runs; an effect the other way counts as inactive or inconclusive; note: nearly all actives have a fitted effect of over 30% in size; note: potency is the fitted concentration of half-maximal effect)
# Procedure, shortened: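 Same-well viability counter screen. Cells: ER-beta-UAS-bla HEK293T, plated 6 hr before compound, in 2% charcoal-stripped FBS. Compound exposure 16 hr, 37C; viability by CellTiter-Glo luminescence after 30 min at room temperature.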
# [5] = qHTS assay to identify small molecule antagonists of the estrogen receptor beta (ER-beta) signaling pathway - cell viability counter screen (AID 1259382; active = well fitted curve in the direction sought with a large enough effect in the repeat runs; an effect the other way counts as inactive or inconclusive; note: series mostly up to about 92 µM; nearly all actives have a fitted effect of over 55% in size)
# Procedure, shortened: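 Following a 6 hr plating period, HEK293T cells carrying a UAS-driven beta-lactamase reporter under ER-beta control received compounds and 1nM E2 (final). After 16 hr at 37C and 2 hr substrate loading, CellTiter-Glo luminescence indicated viability.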
# [6] = target: Estrogen receptor (Homo sapiens) (UniProt P03372); assay: qHTS assay to identify small molecule agonists of the estrogen receptor alpha (ER-alpha) signaling pathway in the presence of an antagonist (AID 1259383); note: nearly all actives have a fitted effect of over 15% in size; note: potency is the fitted concentration of half-maximal effect; for activation: top concentration of the series differs between compounds
# Procedure, shortened: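 Cells are hormone-deprived for 5 days (charcoal-stripped FBS, no phenol red), plated for 24hr, spiked with 10.0nM ICI-182,780, then dosed at 15 concentrations. After 22hr at 37C, ONE-Glo luminescence reports ERE-luciferase activity.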
# [7] = qHTS assay to identify small molecule agonists or antagonists of the thyroid stimulating hormone receptor (TSHR) signaling pathway - wild type cell line counter screen (AID 1259384)
# Procedure, shortened: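 Wild-type Hek293 cells, 800/well, 18 h at 37C, then compound with Ro20-1724 for 30 min RT. cAMP by HTRF (cAMP-d2/anti-cAMP cryptate), 1 h RT, fluorescence read. 15 concentrations, triplicates.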
# [8] = target: Thyrotropin receptor (Homo sapiens) (UniProt P16473); assay: qHTS assay to identify small molecule antagonists of the thyroid stimulating hormone receptor (TSHR) signaling pathway (AID 1259385); note: nearly all actives have a fitted effect of over 20% in size; note: potency is the fitted concentration of half-maximal effect
# Procedure, shortened: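 TSHR-HEK293 cells (800/well) plated 18 h, then compounds with Ro20-1724 and TSH at 1.5 ng/mL final, 30 min at room temperature. cAMP quantified by HTRF (cAMP-d2/anti-cAMP-cryptate, 1 h); 15 concentrations in triplicate.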
# [9] = qHTS assay to identify small molecule agonists of the estrogen receptor alpha (ER-alpha) signaling pathway in the presence of an antagonist - cell viability counter screen (AID 1259386; active = well fitted curve in the direction sought with a large enough effect in the repeat runs; an effect the other way counts as inactive or inconclusive;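 note: cells exposed to compounds for 22 h at 37 °C before the viability read; nearly all actives have a fitted effect of over 30% in size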; note: potency is the fitted concentration of half-maximal effect)
# Procedure, shortened: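 Cells are starved of estrogens for 5 days in charcoal-stripped serum, seeded for 24hr and co-treated with ICI-182,780 (10.0nM final) and test compounds. After 22hr at 37C, viability is read as CellTiter-Fluor fluorescence.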
# [10] = target: Progesterone receptor (Homo sapiens) (UniProt P06401); assay: qHTS assay to identify small molecule agonists of the progesterone receptor (PR) signaling pathway (AID 1346784); note: nearly all actives have a fitted effect of over 30% in size; note: potency is the fitted concentration of half-maximal effect
# Procedure, shortened: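 Using charcoal-stripped serum (2%) to limit endogenous steroids, PR-UAS-bla HEK 293T cells received compounds for 16 hr at 37C after 6 hr plating; beta-lactamase FRET fluorescence was recorded following 2 hr substrate loading at room temperature.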
# [11] = target: Progesterone receptor (Homo sapiens) (UniProt P06401); assay: qHTS assay to identify small molecule antagonists of the progesterone receptor (PR) signaling pathway (AID 1346795; active = well fitted inhibition curve with a large enough effect in the signal ratio in the repeat runs, not every such curve was filed as active; the % refers to the signal ratio)
# Procedure, shortened: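 Inhibition of R5020-induced (1 nM final) beta-lactamase reporter signal in PR-UAS-bla HEK293T cells was scored by FRET fluorescence after overnight (16 hr) compound treatment.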
# [12] = qHTS assay to identify small molecule antagonists of the progesterone receptor (PR) signaling pathway - cell viability counter screen (AID 1346798; active = well fitted curve in the direction sought with a large enough effect in the repeat runs; an effect the other way counts as inactive or inconclusive; note: series mostly up to about 92 µM; nearly all actives have a fitted effect of over 50% in size)
# Procedure, shortened: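 ATP content as viability readout: CellTiter-Glo luminescence, 30 min room temperature, in PR-UAS-bla HEK293T cells after 16 hr compound/R5020 treatment at 37C and 5% CO2.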
# [13] = qHTS assay to identify small molecule agonists of the progesterone receptor (PR) signaling pathway - cell viability counter screen (AID 1346799); note: nearly all actives have a fitted effect of over 45% in size
# Procedure, shortened: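 Cytotoxicity in PR-bla HEK293T cells: 16 h compound, 37C; CellTiter-Glo added post-FRET read; luminescence after 30 min RT.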
# [14] = qHTS assay to identify small molecule antagonists of the TGF-beta/Smad signaling pathway - cell viability counter screen (AID 1346824; active = well fitted curve in the direction sought with a large enough effect in the repeat runs; an effect the other way counts as inactive or inconclusive; note: nearly all actives have a fitted effect of over 50% in size)
# Procedure, shortened: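 SBE-bla HEK 293T cells, incubated overnight, then compound plus 0.25 ng/mL TGF-beta1 (stock added) for 5 hr at 37 C. Viability was read in the same wells by CellTiter-Glo luminescence after 30 min at room temperature.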
# [15] = qHTS assay to identify small molecule agonists of the TGF-beta/Smad signaling pathway - cell viability counter screen (AID 1346829; active = well fitted curve in the direction sought with a large enough effect in the repeat runs; an effect the other way counts as inactive or inconclusive; note: top concentration of the series differs between compounds; nearly all actives have a fitted effect of over 45% in size)
# Procedure, shortened: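 Cytotoxicity counter screen: CellTiter-Glo luminescence (30 min, room temperature) measured in the SBE-bla HEK 293T reporter wells after 5 hr compound treatment at 37 C and the 2 hr substrate step.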
# [16] = qHTS assay to identify small molecule agonists of the TGF-beta/Smad signaling pathway (AID 1346859; active = well fitted activation curve with a large enough effect in the signal ratio in the repeat runs, not every such curve was filed as active; the % refers to the signal ratio; note: series mostly up to about 77 µM)
# Procedure, shortened: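 Stable Smad binding element-beta-lactamase HEK 293T cells; 5 hr compound exposure at 37 C under 5% CO2; 2 hr room-temperature substrate step; fluorescence excited at 405 nm, collected at 460 nm and 530 nm.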
# [17] = target: Thyrotropin-releasing hormone receptor (Homo sapiens) (UniProt P34981); assay: qHTS assay to identify small molecule antagonists of the thyrotropin-releasing hormone receptor (TRHR) signaling pathway (AID 1346877; active = well fitted inhibition curve with a large enough effect in the repeat runs, not every such curve was filed as active; note: series mostly up to about 51 µM)
# Procedure, shortened: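 Cells (TRHR-HEK293) are plated and kept 18 h at 37 °C/5% CO2. A calcium-sensitive dye is added for 2 h, compound follows for 5 min at room temperature, and TRH is then given at 1 nM final.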
# [18] = target: Androgen receptor (Homo sapiens) (UniProt P10275); assay: qHTS assay to identify small molecule agonists of the androgen receptor (AR) signaling pathway in the presence of an antagonist (AID 1259381); note: nearly all actives have a fitted effect of over 15% in size
# Procedure, shortened: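 Cells are MDA-kb2 (human breast carcinoma, MMTV-luc, AR/GR responsive). Nilutamide is present at 3.0uM final throughout; compounds are added at 15 concentrations and incubated 16hr at 37C before ONE-Glo luminescence detection.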
# [19] = target: Estrogen receptor beta (Homo sapiens) (UniProt Q92731); assay: qHTS assay to identify small molecule agonists of the estrogen receptor beta (ER-beta) signaling pathway (AID 1259377; active = well fitted activation curve with a large enough effect in the signal ratio in the repeat runs, not every such curve was filed as active; the % refers to the signal ratio)
# Procedure, shortened: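 In HEK293T cells bearing a UAS-beta-lactamase reporter under ER-beta control, DMSO-delivered compounds were incubated for 16 hr at 37C. Activity was detected as fluorescence 2 hours after LiveBLAzer B/G FRET substrate addition.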
# [20] = target: Estrogen receptor beta (Homo sapiens) (UniProt Q92731); assay: qHTS assay to identify small molecule antagonists of the estrogen receptor beta (ER-beta) signaling pathway (AID 1259378; active = well fitted inhibition curve with a large enough effect in the signal ratio in the repeat runs, not every such curve was filed as active; the % refers to the signal ratio)
# Procedure, shortened: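 ER-beta-UAS-bla HEK293T cells in 2% charcoal-stripped FBS medium treated with compound plus 1nM final 17-beta-estradiol for 16 hr at 37C. Beta-lactamase reporter read by FRET substrate fluorescence after 2 hours at room temperature.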
# Androgen receptor (Homo sapiens), sequence (P10275 whole entry, looked up): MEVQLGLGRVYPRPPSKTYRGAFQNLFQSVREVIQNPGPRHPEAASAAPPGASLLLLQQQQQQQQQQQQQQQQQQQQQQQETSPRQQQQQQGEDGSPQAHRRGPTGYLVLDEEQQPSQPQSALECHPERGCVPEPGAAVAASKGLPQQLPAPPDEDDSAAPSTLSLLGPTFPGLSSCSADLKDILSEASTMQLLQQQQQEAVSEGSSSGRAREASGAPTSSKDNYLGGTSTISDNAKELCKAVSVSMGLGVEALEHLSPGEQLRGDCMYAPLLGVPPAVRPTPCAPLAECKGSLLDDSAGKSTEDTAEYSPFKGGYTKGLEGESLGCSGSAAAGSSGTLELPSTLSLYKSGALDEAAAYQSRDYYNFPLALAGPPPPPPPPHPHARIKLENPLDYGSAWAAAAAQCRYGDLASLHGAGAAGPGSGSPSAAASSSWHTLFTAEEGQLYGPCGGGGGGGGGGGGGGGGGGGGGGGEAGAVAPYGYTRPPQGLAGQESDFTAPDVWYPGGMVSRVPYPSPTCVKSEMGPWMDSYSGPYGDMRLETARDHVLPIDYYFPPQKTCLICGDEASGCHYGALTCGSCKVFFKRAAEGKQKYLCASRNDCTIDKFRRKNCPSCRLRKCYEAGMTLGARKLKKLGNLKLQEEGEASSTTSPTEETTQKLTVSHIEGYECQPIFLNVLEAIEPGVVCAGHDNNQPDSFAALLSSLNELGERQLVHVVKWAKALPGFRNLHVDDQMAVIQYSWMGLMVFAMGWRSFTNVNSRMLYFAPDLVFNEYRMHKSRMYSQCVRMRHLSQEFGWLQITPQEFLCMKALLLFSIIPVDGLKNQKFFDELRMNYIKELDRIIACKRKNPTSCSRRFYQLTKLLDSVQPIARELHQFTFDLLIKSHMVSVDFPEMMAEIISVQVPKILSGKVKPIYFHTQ
# Estrogen receptor (Homo sapiens), sequence (P03372 whole entry, looked up): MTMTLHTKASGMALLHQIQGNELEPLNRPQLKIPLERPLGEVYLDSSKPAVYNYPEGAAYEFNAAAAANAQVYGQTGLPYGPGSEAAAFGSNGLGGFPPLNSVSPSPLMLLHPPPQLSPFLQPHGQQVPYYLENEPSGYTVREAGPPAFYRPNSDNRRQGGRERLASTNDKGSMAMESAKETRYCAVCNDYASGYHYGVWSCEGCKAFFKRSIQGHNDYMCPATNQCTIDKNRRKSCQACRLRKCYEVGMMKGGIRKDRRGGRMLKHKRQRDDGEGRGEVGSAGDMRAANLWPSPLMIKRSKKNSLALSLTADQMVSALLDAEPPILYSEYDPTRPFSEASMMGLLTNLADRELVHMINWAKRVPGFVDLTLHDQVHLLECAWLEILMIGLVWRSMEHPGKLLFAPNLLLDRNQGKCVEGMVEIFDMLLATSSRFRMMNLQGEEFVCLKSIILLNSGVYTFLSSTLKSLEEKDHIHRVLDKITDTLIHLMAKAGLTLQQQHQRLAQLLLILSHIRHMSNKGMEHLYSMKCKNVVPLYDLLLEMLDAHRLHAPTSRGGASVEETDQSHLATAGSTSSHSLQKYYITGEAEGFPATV
# Thyrotropin receptor (Homo sapiens), sequence (P16473 whole entry, looked up): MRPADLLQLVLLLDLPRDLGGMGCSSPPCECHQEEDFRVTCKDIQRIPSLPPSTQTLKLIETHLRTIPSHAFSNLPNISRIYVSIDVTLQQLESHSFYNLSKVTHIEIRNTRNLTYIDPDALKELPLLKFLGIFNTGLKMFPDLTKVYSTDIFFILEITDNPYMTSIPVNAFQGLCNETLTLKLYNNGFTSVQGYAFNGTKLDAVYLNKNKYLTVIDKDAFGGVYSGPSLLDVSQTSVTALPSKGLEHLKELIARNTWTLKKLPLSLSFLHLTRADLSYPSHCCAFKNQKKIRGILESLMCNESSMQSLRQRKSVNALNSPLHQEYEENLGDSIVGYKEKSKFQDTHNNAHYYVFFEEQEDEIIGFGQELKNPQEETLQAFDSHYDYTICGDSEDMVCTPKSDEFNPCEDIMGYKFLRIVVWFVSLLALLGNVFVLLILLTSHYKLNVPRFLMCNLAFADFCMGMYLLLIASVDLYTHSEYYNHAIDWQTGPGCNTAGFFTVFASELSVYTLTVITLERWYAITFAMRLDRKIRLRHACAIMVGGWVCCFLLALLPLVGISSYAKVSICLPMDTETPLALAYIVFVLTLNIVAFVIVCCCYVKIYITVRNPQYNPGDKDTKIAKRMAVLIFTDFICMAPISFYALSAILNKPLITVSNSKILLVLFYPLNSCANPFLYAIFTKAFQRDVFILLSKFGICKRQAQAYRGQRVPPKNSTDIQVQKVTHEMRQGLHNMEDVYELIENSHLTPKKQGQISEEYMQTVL
# Progesterone receptor (Homo sapiens), sequence (P06401 whole entry, looked up): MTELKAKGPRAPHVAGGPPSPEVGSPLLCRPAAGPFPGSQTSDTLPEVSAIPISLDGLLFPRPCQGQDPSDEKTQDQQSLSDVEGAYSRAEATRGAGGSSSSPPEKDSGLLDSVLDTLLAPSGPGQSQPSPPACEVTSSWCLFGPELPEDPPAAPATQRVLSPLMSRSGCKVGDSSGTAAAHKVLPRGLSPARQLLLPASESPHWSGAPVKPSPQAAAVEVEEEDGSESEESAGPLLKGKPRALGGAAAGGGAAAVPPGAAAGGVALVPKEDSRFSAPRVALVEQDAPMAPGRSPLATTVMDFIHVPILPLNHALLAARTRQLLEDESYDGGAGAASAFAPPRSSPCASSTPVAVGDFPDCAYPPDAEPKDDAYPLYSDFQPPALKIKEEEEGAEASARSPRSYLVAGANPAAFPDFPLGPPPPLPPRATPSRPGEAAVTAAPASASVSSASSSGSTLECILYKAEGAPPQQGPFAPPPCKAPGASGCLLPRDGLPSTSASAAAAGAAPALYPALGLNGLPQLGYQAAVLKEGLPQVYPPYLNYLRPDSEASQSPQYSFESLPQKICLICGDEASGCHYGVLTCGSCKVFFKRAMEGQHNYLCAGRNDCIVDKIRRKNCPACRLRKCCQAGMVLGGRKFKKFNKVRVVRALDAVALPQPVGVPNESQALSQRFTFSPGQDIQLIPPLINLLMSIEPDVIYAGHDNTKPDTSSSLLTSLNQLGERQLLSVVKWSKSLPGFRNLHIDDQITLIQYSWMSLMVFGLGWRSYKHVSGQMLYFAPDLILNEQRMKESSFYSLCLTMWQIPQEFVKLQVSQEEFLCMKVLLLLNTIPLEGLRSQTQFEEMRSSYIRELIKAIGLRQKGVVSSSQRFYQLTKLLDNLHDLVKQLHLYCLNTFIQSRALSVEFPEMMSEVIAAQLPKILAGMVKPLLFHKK
# Thyrotropin-releasing hormone receptor (Homo sapiens), sequence (P34981 whole entry, looked up): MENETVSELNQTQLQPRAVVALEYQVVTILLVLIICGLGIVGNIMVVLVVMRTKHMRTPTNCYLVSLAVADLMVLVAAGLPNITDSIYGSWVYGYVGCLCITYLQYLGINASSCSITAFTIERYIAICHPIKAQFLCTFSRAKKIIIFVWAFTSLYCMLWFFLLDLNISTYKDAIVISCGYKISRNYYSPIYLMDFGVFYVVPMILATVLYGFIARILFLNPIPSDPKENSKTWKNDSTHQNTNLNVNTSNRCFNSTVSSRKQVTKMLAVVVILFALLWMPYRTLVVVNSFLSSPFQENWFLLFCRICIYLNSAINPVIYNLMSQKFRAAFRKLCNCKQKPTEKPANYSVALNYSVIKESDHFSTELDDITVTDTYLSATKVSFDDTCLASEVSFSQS
# Estrogen receptor beta (Homo sapiens), sequence (Q92731 whole entry, looked up): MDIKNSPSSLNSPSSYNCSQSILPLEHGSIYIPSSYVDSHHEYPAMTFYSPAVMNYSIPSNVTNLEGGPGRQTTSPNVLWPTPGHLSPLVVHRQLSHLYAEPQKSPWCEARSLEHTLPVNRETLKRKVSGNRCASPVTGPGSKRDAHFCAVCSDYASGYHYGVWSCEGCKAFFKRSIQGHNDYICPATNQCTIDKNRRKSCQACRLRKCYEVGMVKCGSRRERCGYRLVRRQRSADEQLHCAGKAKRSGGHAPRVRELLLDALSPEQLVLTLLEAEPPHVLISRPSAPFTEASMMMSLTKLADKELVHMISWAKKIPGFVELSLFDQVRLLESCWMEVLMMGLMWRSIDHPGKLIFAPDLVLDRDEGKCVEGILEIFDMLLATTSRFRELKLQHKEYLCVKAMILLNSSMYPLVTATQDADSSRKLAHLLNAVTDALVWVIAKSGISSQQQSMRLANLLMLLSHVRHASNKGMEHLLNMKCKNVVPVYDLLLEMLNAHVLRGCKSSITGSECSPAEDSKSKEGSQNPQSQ
Structure (SMILES),Potency [1],Potency [2],Potency [3],Potency [4],Potency [5],Potency [6],outcome [7],Potency [8],Potency [9],Potency [10],Potency [11],Potency [12],Potency [13],Potency [14],Potency [15],outcome [16],Potency [17],outcome [18],Potency [19],Potency [20]
O=Cc1ccccc1O,inactive,inactive,inactive,inactive,inactive,inactive,inactive,inactive,inactive,inactive,inactive,inactive,inactive,inactive,inactive,inactive,inactive,,,
Nc1ncn([C@@H]2O[C@H](CO)[C@@H](O)[C@H]2O)c(=O)n1,inactive,13.7 µM (active),,5.45 µM (active),inactive,inactive,inactive,inactive,inactive,,,inactive,inactive,inactive,inactive,inactive,inactive,inactive,,
C#C[C@]1(O)CC[C@H]2[C@@H]3CCc4cc(OC)ccc4[C@H]3CC[C@@]21C,inactive,inactive,inactive,21.7 µM (active),,137 nM (active) and 211 nM (active),inactive,inactive,inactive,7.7 µM (active),,,,inactive,inactive,,inactive,,,
Cc1c(OCC(F)(F)F)ccnc1CS(=O)c1nc2ccccc2[nH]1 (stereo unspecified),inactive,inactive,inactive,inactive,inactive,,inactive,inactive,,,,,,inactive,inactive,inactive,inactive,,inactive,
O=C(Nc1ccc(Cl)cc1)Nc1ccc(Cl)c(Cl)c1,inactive,12.1 µM (active) and inactive,21.6 µM (active) and 24.3 µM (active) and 26.6 µM (active),1.08 µM (active) and 2.17 µM (active),inactive,inactive,inactive,61.1 µM (active),inactive and 33.5 µM (active),,,,,inactive,inactive,inactive,,inactive,inactive,
CCOCCOCCO,inactive,inactive,inactive,inactive,inactive,,inactive,inactive,inactive,,,,inactive,inactive,inactive,inactive,inactive,inactive,,
COC(C)COC(C)COC(C)CO (stereo unspecified),,inactive,inactive,inactive,inactive,inactive,inactive,inactive,inactive,inactive,,inactive,inactive,inactive,inactive,,inactive,inactive,inactive,inactive
